Columns and labels:
Assay in all cases: PBM binding z-score (relative to random genomic background probes); higher = stronger binding; sequences stand for … in GC…GCGATTGACAGCGTAGAATGAAGG
[1] = system: PPARg:RXRa IVT, anti-PPARg (NR concentration 270 nM, RXRa partner concentration 90 nM)
Procedure, shortened: (§1)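 Binding z-scores take random background probes as their reference. They come from custom Agilent 4×180K protein-binding microarrays incubated 1 h with ligand-free nuclear receptor dimers, with antibodies against each partner (one per run) detecting binding. Scanned fluorescence was regression-normalized.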

[2] = system: PPARg DBDmut:RXRa IVT, anti-PPARg (DBD mutation: PPARg1 K132A/R137A, NR concentration 270 nM, RXRa partner concentration 90 nM)
Procedure, shortened: as §1

[3] = system: PPARg DBDmut IVT, anti-PPARg (DBD mutation: PPARg1 K132A/R137A, NR concentration 270 nM)
Procedure, shortened: as §1

[4] = system: PPARg homodimer (NR concentration 180 nM)
Procedure, shortened: as §1

[5] = system: PXR:RXRa (NR concentration 270 nM, RXRa partner concentration 90 nM)
Procedure, shortened: as §1

[6] = system: PXR homodimer (NR concentration 270 nM)
Procedure, shortened: as §1

[7] = system: RARa:RXR (NR concentration 270 nM, RXRa partner concentration 90 nM)
Procedure, shortened: as §1

[8] = system: RARa homodimer (NR concentration 270 nM)
Procedure, shortened: as §1

[9] = system: RARb homodimer (NR concentration 270 nM)
Procedure, shortened: as §1

[10] = system: RARb:RXRa (NR concentration 270 nM, RXRa partner concentration 90 nM)
Procedure, shortened: as §1

Sequence | PBM binding z-score [1] | PBM binding z-score [2] | PBM binding z-score [3] | PBM binding z-score [4] | PBM binding z-score [5] | PBM binding z-score [6] | PBM binding z-score [7] | PBM binding z-score [8] | PBM binding z-score [9] | PBM binding z-score [10]
CGTCAAAGGTCAAGGTCAGTGAAAGAGACTCGAA | 6.36 | 3.41 | 4.07 | 6.26 | 6.26 | 1.8 | 6.98 | 4.06 | 5.34 | 
ATCGAAAGGTCATGAGGTGAGTATACAGAAAGGC | 5.59 | 2.8 | 3 | 4.69 | 5.71 | 0.933 |  | 3.7 | 5.04 | 
GCTGCTAGGTCAACTGATGGTCAACTAAAGCTCG | 4.19 | -0.672 | 0.0374 | 2.3 | 2 | -0.565 |  | 0.323 | 3.7 | 4.29
CAAACTAGGTCACGAGAGGTCAAAGTCGAATGAC | 9.18 | 3.71 | 4.06 | 5.24 |  | 3.95 | 7.58 | 2.65 | 5.6 | 5.51
CCTTACGGGTCACGTGGTTATAGCACGACGAGCG | 4.93 | 0.819 | -0.242 | 1.26 |  | -0.028 | 4.4 | 0.132 | 3.47 | 4.49
CTCGAAAGGTCGTGCTCAGATGAGTATACCAAAC | 1.25 | 0.625 | 1.37 | 1.3 | 2.96 | 0.152 |  | 0.441 | 2.15 | 3.79
CAAACCAGGTCAAGAGGTCAAAGTCCGCTTCCCG | 6.81 | 3.85 | 3.15 | 8.14 |  | 3.35 | 8.42 | 3.47 | 5.59 | 5.6
CGAACGAGGTCATCCAGGACAGTGAATACATTGA | 6.11 | 3.53 | 2.68 | 4.36 |  | 9.68 | 6.05 | 1.86 | 4.1 | 5.11
CTCGAAAGGTCATGCTCAGGTGAGTATACCAAAC | 4.89 | 1.38 | 0.849 | 3.71 | 5.91 | 0.752 | 6.85 | 2.27 | 5.14 | 
CGTCAAAGTTCAACTAAGGTTACGTAAAGCACGC | 2.44 | 1.54 | 1.43 | 3.83 |  | 8.22 | 5.27 | 1.91 | 5.67 | 5.44
CGTCAAAGGTCAGCAGGTCAGTGAAAGCGACGTG | 5.73 | 1.7 | 1.47 | 7.06 | 5.39 | 0.608 |  | 4.86 | 5.42 | 
CCTTAGGGGTCAAGGTTATAGCACGGGTGGTACG | 5.19 | 1.1 | 0.837 | 4.4 | 6.23 | 1.1 |  | 2.38 | 5.11 | 
CCTACTGGGCCATTCAGAGGGCATTGATCATATG | 3.43 | -0.276 | -0.131 | 0.0332 |  | -0.0942 | 0.0322 | -0.556 | 1.27 | 1.09
TATACAGGGTCAAAGGCCAAAGTACGAATGTCGA | 5.37 | 2.17 | 1.63 | 4.71 | 5.05 | 0.969 |  | 1.74 | 3.7 | 4.76
CCTTAGGGGTCACTGACAGGTTATAGCATTTGGA | 5.5 | 1.68 | 2.53 | 4.49 | 6.32 | 0.503 |  | 2.05 | 4.99 | 
CAAAATAGGTCAAAGGTCAAAGTCGAGCCAACCA | 8.59 | 3.03 | 1.57 | 4.96 | 7.32 | 2.02 | 9.14 | 3.71 | 5.5 | 
CGTCAAAGTTCAAGGTCACGTAACAGAAAGCAGC | 4.54 | 0.668 | 0.649 | 4.73 | 6.25 | 4.18 | 5.79 | 3.09 | 5.56 | 
ATATGTAGGTTATCTGGGGTCATTCAGACTAGGC | 6.58 | 2.87 | 2.04 | 3.42 |  | 6.37 | 5.95 | 1.76 | 3.97 | 3.16
TTACCAAGGTCAAGGTCGTTGATCCCTCTGTAGA | 5.09 | 1.64 | 0.631 | 4.12 | 5.31 | 2.27 | 5.57 | 1.71 | 4.86 | 
CGTCCAAGGTCTAGGTCAGTGAAAGAGACTCGAA | 1.61 | -1.11 | -1.28 | 0.763 |  | -0.179 | 0.514 | 0.0377 | 2.38 | 2.48
CCTCGGAGGTCAACAGGAGGTCAGAGCTGCCAGA | 4.76 | -0.0592 | -0.488 | 5.25 |  | 1.63 |  | 1.53 | 5.7 | 
